Source: PubChem BioAssay (EPA / NIEHS)
Inconclusive results are not listed. Activity calls are given as the source filed them. The calls were made as follows, unless noted: active = hit-call score of the fitted dose curve at least 0.9, where 1 is the maximum; inconclusive = response in the unintended direction; inactive = score below 0.9.

How the values were obtained:
[1] = Tanguay_ZF_120hpf_CFIN_legacy: (Legacy) Oregon State University Tanguay Lab 120 Hour Post-fertilization zebrafish Assay for Caudal Fin Malformation (AID 2283649)
Summary of the method: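 Dechorionated 5D wild-type zebrafish, static exposure 6–120 hpf, 28C, sealed and dark, 0.64% v/v DMSO final. Binary fin-malformation call at 120 hpf, brightfield; gain of signal vs DMSO baseline.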

[2] = Tanguay_ZF_120hpf_PIG_legacy: (Legacy) Oregon State University Tanguay Lab 120 Hour Post-fertilization zebrafish Assay for Pigmentation Malformation (AID 2283650)
Summary of the method: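 Brightfield scoring of pigmentation malformation at 120 hpf, recorded as binary present/absent per larva. Exposure: dechorionated 5D wild-type embryos, one per well, static from 6 hpf at 28C, final DMSO 0.64% (vol/vol). Dead embryos not scored.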

[3] = Tanguay_ZF_120hpf_CIRC_legacy: (Legacy) Oregon State University Tanguay Lab 120 Hour Post-fertilization zebrafish Assay for Circulatory Malformation (AID 2283651)
Summary of the method: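 Binary circulatory malformation call at 120 hpf by brightfield imaging of zebrafish larvae; chorion removed at 4 hpf, static exposure from 6 hpf in sealed dark plates at 28C, final DMSO 0.64%; non-mortality endpoints skipped if embryo died.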

[4] = Tanguay_ZF_120hpf_SWIM_legacy: (Legacy) Oregon State University Tanguay Lab 120 Hour Post-fertilization zebrafish Assay for Swim Bladder Malformation (AID 2283654);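 also: swim bladder malformation in each larva scored yes or no under brightfield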
Summary of the method: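 Tropical 5D embryos dechorionated at 4 hpf; 1 embryo/well from 6 hpf; static, sealed, dark exposure at 28C until 120 hpf; final DMSO 0.64%; 5uM trimethyltin chloride positive control; swim bladder defect recorded yes/no; dead embryos not scored.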

[5] = Tanguay_ZF_120hpf_TRUN_legacy: (Legacy) Oregon State University Tanguay Lab 120 Hour Post-fertilization zebrafish Assay for Truncated Body (AID 2283655)
Summary of the method: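 Whole-embryo zebrafish screen: dechorionated 5D embryos, static exposure 6–120 hpf, 28C, sealed foil-covered plates, 0.64% DMSO. Binary truncation call; gain of signal versus DMSO baseline.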

[6] = Tanguay_ZF_120hpf_NC_legacy: (Legacy) Oregon State University Tanguay Lab 120 Hour Post-fertilization zebrafish Assay for Notochord and Tail Malformation (AID 2283656)
Summary of the method: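 Binary scoring of notochord distortion by brightfield microscopy; embryos dying were not scored. Wild-type Tropical 5D embryos, chorion removed, exposed singly and statically from 6 to 120 hpf, 28C, sealed, 0.64% DMSO.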

[7] = Tanguay_ZF_120hpf_TR_legacy: (Legacy) Oregon State University Tanguay Lab 120 Hour Post-fertilization zebrafish Assay for Touch Response (AID 2283667)
Summary of the method: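 Binary touch-response call at 120 hpf, analysed as gain of signal versus DMSO baseline. Wild-type 5D larvae, static exposure at 28C, 0.64% DMSO final; 5uM trimethyltin chloride as positive control.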

[8] = CCTE_Padilla_ZF_144hpf_TERATOSCORE: (Legacy) CCTE's 144 Hour Post-fertilization zebrafish Assay Teratoscore, Padilla Lab (AID 2283679; active = hit-call score of the fitted dose curve at least 0.9, where 1 is the maximum; inactive = score below 0.9;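 as to AC50: zebrafish embryos with chorions exposed by immersion from 6-8 hpf to 5 dpf with daily renewal; teratogenicity score from eye scoring of death hatching and malformations at 144 hpf; higher score means more developmental defects relative to DMSO baseline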)
Summary of the method: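 Larvae scored by eye at 144 hpf for death, hatching and malformations after a day in clean Hanks'. Before that, daily-renewed exposure at 80 uM (0.4% DMSO, 26C) from roughly 6-8 hpf through 5 dpf, 4 embryos per chemical.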

[9] = Tanguay_ZF_120hpf_ActivityScore_legacy: (Legacy) Oregon State University Tanguay Lab 120 Hour Post-fertilization zebrafish Assay Score for Activity (AID 2283742);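 as to AC50: dechorionated Tropical 5D wild-type zebrafish embryos held singly per well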
Summary of the method: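 Dechorionated 5D embryos, one per well, static exposure 6–120 hpf, 28C, sealed and dark; final DMSO 0.64% (vol/vol). Brightfield binary scoring of mortality plus 18 endpoints; gain-of-signal fit versus DMSO baseline.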

[10] = read-out: kallikrein-3 (KLK3), KLK3 (gene 354); test: LTEA_HepaRG_KLK3: Life Technologies and Expression Analysis (LTEA) Assay for kallikrein-3 (KLK3) using HepaRG (AID 2283652; active = hit-call score of the fitted dose curve at least 0.9, where 1 is the maximum; inactive = score below 0.9); conditions: mRNA level, 48 h; actives raise or lower the signal
Summary of the method: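 KLK3 transcript levels were measured by TaqMan qRT-PCR with normalisation to three housekeeping genes. HepaRG cultures received chemicals for 48 h at up to 100 uM (half-log, 8 points, 0.5% DMSO vehicle), fitted in both directions against DMSO.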

[11] = read-out: solute carrier (SLC22A6), SLC22A6 (gene 9356); test: LTEA_HepaRG_SLC22A6: Life Technologies and Expression Analysis (LTEA) Assay for solute carrier (SLC22A6) using HepaRG (AID 2283653; active = hit-call score of the fitted dose curve at least 0.9, where 1 is the maximum; inactive = score below 0.9); conditions: mRNA level, 48 h; actives raise or lower the signal
Summary of the method: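 HepaRG, human liver line; 48 h chemical exposure; 8-pt half-log series from 100 uM in 0.5% DMSO, duplicate wells. Readout: TaqMan qRT-PCR of SLC22A6 mRNA, housekeeping-normalised; bidirectional curve fit vs DMSO baseline.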

[12] = read-out: solute carrier (SLC10A1), SLC10A1 (gene 6554); test: LTEA_HepaRG_SLC10A1: Life Technologies and Expression Analysis (LTEA) Assay for solute carrier (SLC10A1) using HepaRG (AID 2283657; active = hit-call score of the fitted dose curve at least 0.9, where 1 is the maximum; inactive = score below 0.9); conditions: mRNA level, 48 h; actives raise or lower the signal
Summary of the method: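 HepaRG, 48 h exposure, 8-pt half-log curve from 100 uM in 0.5% DMSO, duplicates. Read-out: TaqMan qRT-PCR of SLC10A1 mRNA, normalized to three housekeeping genes. Gain/loss fit vs DMSO baseline.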

[13] = read-out: matrix metalloproteinase-1 (MMP1), MMP1 (gene 4312); test: LTEA_HepaRG_MMP1: Life Technologies and Expression Analysis (LTEA) Assay for matrix metalloproteinase-1 (MMP1) using HepaRG (AID 2283658; active = hit-call score of the fitted dose curve at least 0.9, where 1 is the maximum; inactive = score below 0.9); conditions: mRNA level, 48 h; actives raise or lower the signal
Summary of the method: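 MMP1 transcript read by TaqMan qRT-PCR (Fluidigm array) after 48 h chemical exposure of HepaRG cells in serum-free induction medium. Eight-point half-log series, top 100 uM, 0.5% DMSO vehicle. Bidirectional curve fit against DMSO baseline.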

[14] = test system: Thyroperoxidase (TPO), gene 54314; test: CCTE_Simmons_AUR_rTPO: CCTE's Amplex UltraRed Assay for Thyroperoxidase (TPO) Inhibition, Simmons Lab (AID 2283662);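 also: potency for loss of signal meaning inhibition of peroxidase activity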
Summary of the method: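 Cell-free peroxidase activity assay using rat thyroid gland microsomes with excess H2O2 (300 uM) and 25 uM Amplex UltraRed. Compounds tested from 5 nM to 87.5 uM; fluorescence measured after 30 min at 37C, analysed relative to DMSO baseline.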

[15] = CCTE_Simmons_CellTiterGLO_HEK293T: Viability Assessment in CCTE's Assays for Thyroperoxidase (TPO) Inhibition, Simmons Lab (AID 2283665);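 as to AC50: cells exposed to compound for 24 h before readout; actives reduce ATP signal below DMSO vehicle meaning cytotoxicity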
Summary of the method: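 Luciferase-coupled ATP content after 24 h exposure gives viability; 8-point series from 5 nM to 87.5 uM final in 0.5% DMSO. Human HEK293T cells, 1% FBS medium, three biological replicates, dichlone positive control.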

[16] = STM_H9_OrnithineISnorm_perc: Stemina devTOX quickPredict H9 human embryonic stem cell (hESC)-based Assay for Ornithine (ORN) Metabolite Biomarker, Normalized (AID 2283712; active = hit-call score of the fitted dose curve at least 0.9, where 1 is the maximum; inactive = score below 0.9;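 also: ornithine released into spent medium during last day measured by mass spectrometry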)
Summary of the method: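 Ornithine in spent medium from the last 24 h of a 72 h exposure, deproteinised and quantified by UPLC-HRMS against an isotope-labelled internal standard, expressed relative to 0.1% DMSO. Pluripotent H9 cells; compound refreshed every 24 h.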

[17] = STM_H9_CystineISnorm_perc: Stemina devTOX quickPredict H9 human embryonic stem cell (hESC)-based Assay for Cystine (CYSS) Metabolite Biomarker, Normalized (AID 2283713; active = hit-call score of the fitted dose curve at least 0.9, where 1 is the maximum; inactive = score below 0.9)
Summary of the method: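 Cystine in spent media from the last 24 h of a 72 h H9 hESC exposure (daily re-dosing), measured by UPLC-HRMS. Values normalized to isotopic internal standard, then to 0.1% DMSO; viability via CellTiter-Fluor.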

[18] = STM_H9_OrnCyssISnorm_ratio: Stemina devTOX quickPredict H9 human embryonic stem cell (hESC)-based Assay for Ornithine (ORN):Cystine (CYSS) Ratio (AID 2283714)
Summary of the method: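 UPLC-HRMS of spent media: ORN/CYSS ratio of internal-standard-normalized percentages, DMSO (0.1%) baseline. Pluripotent H9 hESCs, 72h exposure, daily re-dosing with fresh media; last 24h media collected.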

[19] = ArunA_CellTiter_hNC: Viability Assessment in the ArunA Biomedical's Oris Neural Crest (hNC) Cell Migration Assay (AID 2283752)
Summary of the method: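 After a 72 h chemical exposure, viability of hNC cells is read with CellTiter Aqueous One and fitted as signal loss relative to DMSO. Cells were seeded at 60,000/well on Matrigel and cultured 16 h at 37 C beforehand.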

Measured: AC50

CS(=O)(=O)NC(=O)c1cc(Oc2ccc(C(F)(F)F)cc2Cl)ccc1[N+](=O)[O-]
active: [8] 0.128 µM
inactive: [1] | [2] | [3] | [4] | [5] | [6] | [7] | [9]

C1=Cc2cccc3cccc1c23
not listed: [7] | [8] | [14] | [15] | [16] | [17] | [18] | [19]
inactive: all other assays above

COC(=O)Nc1nc2ccccc2[nH]1
active: [14] 24.5 µM | [15] 1.41 µM | [8] 2.61 µM | [17] 10 µM | [18] 6.5 µM
inactive: [1] | [2] | [3] | [4] | [5] | [6] | [16] | [9]

Clc1ccccc1Cl
inactive: [1] | [2] | [3] | [4] | [5] | [6] | [9]

O=C(Nc1ccccc1)c1ccccc1I
active: [1] 45 µM | [3] 76.6 µM | [8] 5.47 µM | [9] 11.6 µM
inactive: [2] | [4] | [5] | [6] | [7]

CC(O)CCO (configuration not stated)
inactive: [1] | [2] | [3] | [4] | [5] | [6] | [7] | [8] | [9]

CCN(CC)CCO
not listed: [8] | [10] | [14] | [15] | [16] | [17] | [18] | [19]
inactive: all other assays above

CCCCC(CC)COC(=O)c1ccc(C(=O)OCC(CC)CCCC)c(C(=O)OCC(CC)CCCC)c1 (configuration not stated)
active: [14] 12.7 µM
inactive: [1] | [2] | [3] | [4] | [5] | [6] | [15] | [9]

Oc1ccc2ccc3cccc4ccc1c2c34
active: [1] 12.4 µM | [2] 44 µM | [4] 48.3 µM | [5] 46.5 µM | [6] 11 µM | [14] 10.9 µM | [15] 10.8 µM | [8] 15.2 µM | [9] 47.4 µM | [19] 14.7 µM
inactive: [3] | [16] | [17] | [18]
